The values that follow come from PubChem BioAssay AID434970 (Sanford-Burnham Center for Chemical Genomics, 2010).

Screen size: about 11,000 compounds; about 310 (2.8%) were called active. No stated cut-off is given here; in the data, active means activity change below about -85%; inactive means the rest. For the sample, actives were picked, then their nearest neighbours and some compounds at random.

In the assay the test system is intestinal alkaline phosphatase [Mus musculus]. As to the kind of experiment: activators of mouse IAP, confirmation, biochemical, luminescence, single concentration (AID 434970). The following applies: purified mouse IAP, CDP-Star luminescence, 30 min, at 10 µM; activation factor: measured here: IAP activation factor, stronger effect = higher value; activity change, negative = activation: stronger effect = lower value.
Take `COc1cccc(NC(=S)NCCN2CCOCC2)c1`: the activation factor amounted to 1.08 and the activity change, negative = activation is -8.4% (inactive).

For `NC(=O)C1CCN(c2ncnc3c(-c4ccccc4)nsc23)CC1`, the activation factor was 0.947 and the activity change, negative = activation is 5.35% (inactive).

For the molecule `Cc1noc(-c2ccccc2)c1NC(=O)Nc1ccc(Cl)cc1`, the activation factor worked out at 1.7 and the activity change, negative = activation is -70.2% (inactive).

As to `CCOC(=O)C1C(C(=O)OC)=C(C2=CCCCC2)c2ccccc2N1S(=O)(=O)C(F)(F)F` (stereo not drawn), the activation factor turned out to be 0.97 and the activity change, negative = activation is 3% (inactive).

`CCOC(=O)c1ccc(NC(=O)NCCc2ccccc2OC)cc1`: the activation factor was determined as 2.01 and the activity change, negative = activation was -101% (active).

As for `O=C(Nc1cnn(Cc2ccc(Cl)c(Cl)c2)c1)C12CC3CC(CC(C3)C1)C2`, the activation factor is 1.17 and the activity change, negative = activation is -16.9% (inactive).

As for `Cc1ccc(Nc2nc(CSc3nnnn3C)cs2)cc1`, the activation factor was 0.806 and the activity change, negative = activation was 19.4% (inactive).

In the case of `O=S(=O)(N[C@H](CO)c1ccccc1)c1ccc(Br)cc1F`, the activation factor worked out at 1.03 and the activity change, negative = activation was -2.75% (inactive).

In the case of `O=C(Nc1ccc(OC(F)F)cc1)Nc1cccc(C(F)(F)F)c1`, the activation factor was determined as 1.99 and the activity change, negative = activation is -99.2% (active).

As for `O=C(NCc1ccccc1)c1cc2nc(C3CC3)cc(C(F)(F)F)n2n1`, the activation factor was 0.96 and the activity change, negative = activation is 4% (inactive).

Turning to `Cc1[nH]c2ccccc2c1C(=O)COC(=O)C1CC(=O)N(Cc2ccco2)C1` (stereo not drawn), the activation factor came out at 1.14 and the activity change, negative = activation was -13.6% (inactive).

On to `COc1ccc(N2CCN(c3nc(NCCO)nc(N4CCOCC4)n3)CC2)cc1`, for which the activation factor came to 0.927 and the activity change, negative = activation was 7.25% (inactive).

For the molecule `COc1cccc(NC(=S)NCCC(c2ccccc2)c2ccccc2)c1`, the activation factor came out at 3.53 and the activity change, negative = activation is -253% (active).

In the case of `S=C(Nc1ccc(Br)cc1)NC1CCCCC1`, the activation factor was 1.71 and the activity change, negative = activation is -70.7% (inactive).

For the molecule `CCN1Cc2cc(OC)ccc2-c2ccccc2S1(=O)=O`, the activation factor is 1.15 and the activity change, negative = activation is -14.7% (inactive).

For `O=C(O)CCN1C(=O)NC2(CCCC2)C1=O`, the activation factor turned out to be 1.15 and the activity change, negative = activation was -15.3% (inactive).

For `CCOc1ccc(NC(=O)CS(=O)CC(=O)NC2CCCc3ccccc32)cc1` (stereo not drawn), the activation factor was 1 and the activity change, negative = activation is -0.45% (inactive).

Consider `COCCN(C(=O)C(F)(F)F)C(C(=O)NC1CCCCC1)c1ccco1` (stereo not drawn), for which the activation factor is 0.978 and the activity change, negative = activation was 2.15% (inactive).

Take `COc1cccc(NC2=NC3(CCCCC3)N=C(N)N2)c1`: the activation factor stood at 1.5 and the activity change, negative = activation was -50.5% (inactive).

With `Cc1cccc(NC(=O)NC2CCCc3ccccc32)c1` (stereo not drawn), the activation factor was found to be 3.36 and the activity change, negative = activation was -236% (active).

Take `O=C(NCC(=O)N(CC1CCCO1)C1(C(=O)NC2CCCC2)CCCCC1)c1ccccc1` (stereo not drawn): the activation factor was found to be 1.03 and the activity change, negative = activation was -3.2% (inactive).

For `O=C(CN1CCOCC1)Nc1cccc(C(=O)Nc2cccc(C(F)(F)F)c2)c1`, the activation factor turned out to be 1.03 and the activity change, negative = activation is -2.95% (inactive).

`CCc1ccc(NC(=O)C2CCN(S(=O)(=O)c3ccc4c(c3)CC(C)N4C(C)=O)CC2)cc1` (stereo not drawn): the activation factor was 1.49 and the activity change, negative = activation was -48.7% (inactive).

Regarding `Cc1ccc(S(=O)(=O)N(C)C)cc1NC(=S)NC(C)CCCC(C)C` (stereo not drawn), the activation factor was 1.26 and the activity change, negative = activation was -26.2% (inactive).

For `Cc1ccc(OC(F)F)c(NC(=O)Nc2cccc(C(F)(F)F)c2)c1`, the activation factor came out at 1.6 and the activity change, negative = activation is -60.4% (inactive).

Regarding `COC(=O)c1ccc(CC(=O)c2c(C)cc(O)cc2O)o1`, the activation factor worked out at 0.877 and the activity change, negative = activation was 12.3% (inactive).

Consider `C#CCOCCOCCOCCNc1nc(N2CCN(C(=O)CCCCCCCCCCNC(=O)[C@H]([C@@H](C)CC)n3cc(CCCCN=C(N)N)nn3)CC2)nc(N2CCN(C(=O)CCCCCCCCCCNC(=O)[C@H](CCCN=C(N)N)n3cc(C[C@@H](C)CC)nn3)CC2)n1`, for which the activation factor amounted to 9.52 and the activity change, negative = activation was -852% (active).

Take `Cc1cccc(C2=NN(c3ccccc3)[C@H](CO)[C@H]2c2ccccc2)c1`: the activation factor was 2.07 and the activity change, negative = activation is -107% (active).

Take `O=C1OCCN1C(=O)[C@H]1[C@H](c2ccc([N+](=O)[O-])cc2)C(c2ccccc2)=NN1c1ccc(Br)cc1`: the activation factor is 0.908 and the activity change, negative = activation was 9.2% (inactive).

As for `C[C@@H]1CN([C@H](C)CO)C(=O)c2cc(NC(=O)Nc3cccc4ccccc34)ccc2O[C@H]1CN(C)Cc1ccc(C(F)(F)F)cc1`, the activation factor worked out at 2.2 and the activity change, negative = activation is -120% (active).

As to `CCCC1(C(=O)OCC)NC(c2cc(OC)c(OC)c(OC)c2)C2C(=O)N(CC)C(=O)C21` (stereo not drawn), the activation factor was found to be 0.957 and the activity change, negative = activation was 4.35% (inactive).

On to `COc1ccc(CNc2ncnc3c2[nH]c2ccccc23)cc1`, for which the activation factor was found to be 2.71 and the activity change, negative = activation is -171% (active).

Turning to `CC(C)N(C(=O)[C@H]1C[C@H](CC(=O)NCCC2=CCCCC2)C(=O)N2CCc3c([nH]c4ccc(Cl)cc34)[C@]12C)C(C)C`, the activation factor was determined as 1.23 and the activity change, negative = activation was -23.5% (inactive).

`CCC(C)OC(=O)c1cc(C)nc2c(Br)cc(Br)cc12` (stereo not drawn): the activation factor is 1.02 and the activity change, negative = activation is -2% (inactive).

As for `CC[C@H](C)Cc1cn([C@@H](CCCCNC(=O)OC(C)(C)C)C(=O)NCCCCCCCCCCC(=O)N2CCN(C(=O)OC(C)(C)C)CC2)nn1`, the activation factor was 1.57 and the activity change, negative = activation is -56.9% (inactive).

`Cc1ccc(S(=O)(=O)NNC(=O)C2CCN(S(=O)(=O)c3ccc(C)cc3)CC2)cc1`: the activation factor came out at 0.962 and the activity change, negative = activation is 3.85% (inactive).

For `S=C(NCCCc1ccccc1)Nc1ccccc1Cl`, the activation factor was 1.26 and the activity change, negative = activation is -26.2% (inactive).

On to `CCc1ccccc1NC(=S)NC1CC2CCCC(C1)N2Cc1cccs1` (stereo not drawn), for which the activation factor came out at 1.01 and the activity change, negative = activation was -0.9% (inactive).

With `CCN(CC)C(C(=O)Nc1ccc(C(C)C)cc1)c1ccc2c(c1)OCO2` (stereo not drawn), the activation factor was 1.48 and the activity change, negative = activation is -48.4% (inactive).

As to `C#CCOCCOCCOCCNc1nc(N2CCN(C(=O)CCCCCCCCCCNC(=O)Cn3cc(CCCCCN)nn3)CC2)nc(N2CCN(C(=O)CCCCCCCCCCNC(=O)Cn3cc(C[C@@H](C)O)nn3)CC2)n1`, the activation factor stood at 2.22 and the activity change, negative = activation is -122% (active).

As to `O=C(Nc1nc(-c2ccccc2)cs1)NC1CCCCC1`, the activation factor is 1.61 and the activity change, negative = activation was -61.4% (inactive).

Regarding `CCN(CC)CCNC(=O)c1ccc(NC(=O)Nc2cccc3ccccc23)cc1`, the activation factor was 2.6 and the activity change, negative = activation was -160% (active).

In the case of `CC[C@]12c3[nH]c4cc(CCC(=O)N(C)C)ccc4c3CCN1C(=O)[C@@H](CC(=O)NCCN1CCOCC1)C[C@@H]2C(=O)N1CCN(C(=O)C2CC2)CC1`, the activation factor is 1.07 and the activity change, negative = activation was -6.6% (inactive).

Consider `Cc1ccc(C)c(N2CCN(C(=O)CCc3nc(-c4ccc(Br)cc4)no3)CC2)c1`, for which the activation factor was found to be 1.04 and the activity change, negative = activation was -4.15% (inactive).
